Measured values taken from PubChem BioAssay (NCATS).
Values joined by “and” are separate entries in the source; they are usually repeats but may differ in a detail not shown here. Equal values may be shown once. Records with an inconclusive call do not appear. Active and inactive are the calls of the source. Unless noted, calls come from the whole dose curve; as a rule, active = well fitted curve in the direction sought with a large enough effect; inconclusive = small, poorly fitted or top-dose-only effect, or another doubt; inactive = no such curve, though single readings can be large; an effect the other way counts as inactive or inconclusive.

What was measured:
[1] = biological target: Cytochrome P450 2C9 (Homo sapiens) (UniProt P11712); assay: Cytochrome P450 family 2 subfamily C member 9 (CYP2C9) small molecule antagonists: luciferase biochemical (cell-free) qHTS assay (AID 1645842; active = well fitted curve in the direction sought with a large enough effect in the repeat runs; an effect the other way counts as inactive or inconclusive; note: nearly all actives have a fitted effect of over 55% in size; note: potency is the fitted concentration of half-maximal effect; for activity change, negative = inhibition: % is set by controls: 0 for no effect and ±100 for the full control effect)
Cytochrome P450 2C9 (Homo sapiens), sequence (P11712 whole entry, looked up): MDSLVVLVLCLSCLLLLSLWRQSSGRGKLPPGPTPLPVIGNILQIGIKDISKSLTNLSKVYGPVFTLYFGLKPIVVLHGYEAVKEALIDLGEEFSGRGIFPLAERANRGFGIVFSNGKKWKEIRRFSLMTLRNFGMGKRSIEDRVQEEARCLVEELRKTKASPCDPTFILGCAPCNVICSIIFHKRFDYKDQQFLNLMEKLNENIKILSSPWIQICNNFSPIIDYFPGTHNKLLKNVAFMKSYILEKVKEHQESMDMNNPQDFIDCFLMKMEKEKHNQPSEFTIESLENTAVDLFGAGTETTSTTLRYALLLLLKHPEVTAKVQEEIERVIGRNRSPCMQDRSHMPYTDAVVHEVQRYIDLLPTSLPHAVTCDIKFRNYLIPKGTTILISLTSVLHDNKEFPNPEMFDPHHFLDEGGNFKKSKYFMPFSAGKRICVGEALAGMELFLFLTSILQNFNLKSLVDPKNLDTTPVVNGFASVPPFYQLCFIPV
Outline: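 P450-Glo CYP2C9 system: proluciferin substrate with enzyme in mix containing 0.4% BSA, 10 min at room temperature, then NADPH regeneration solution added and incubated 1 h at 37C. Detection reagent stopped reaction; luminescence read after 20 min as RLU.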

[2] = Primary qHTS for inhibitors of nuclear receptor binding SET domain protein 2 (NSD2) in an isogenic RCH-ACV NSD2 p.E1099K mutant (9B) (AID 1645876); note: nearly all actives have a fitted effect of over 70% in size; note: potency is the fitted concentration of half-maximal effect
[3] = Primary qHTS for inhibitors of nuclear receptor binding SET domain protein 2 (NSD2) in an RCH-ACV wild type WT cells (2C) (AID 1645877); note: nearly all actives have a fitted effect of over 70% in size; note: potency is the fitted concentration of half-maximal effect
[4] = biological target: Catechol O-methyltransferase (Homo sapiens) (UniProt P21964); assay: Confirmatory Screen for Target Class Profiling of Small Molecule Inhibitors of Methyltransferases (AID 1745852; calls by dose curve; note: potency is the fitted concentration of half-maximal effect; for activity change, negative = inhibition: % is set by controls: 0 for no effect and ±100 for the full control effect); settings: MTase-Glo luminescence, SAH detection, recombinant enzyme; measured here: COMT max response; stronger effect = lower value
Catechol O-methyltransferase (Homo sapiens), sequence (P21964 whole entry, looked up): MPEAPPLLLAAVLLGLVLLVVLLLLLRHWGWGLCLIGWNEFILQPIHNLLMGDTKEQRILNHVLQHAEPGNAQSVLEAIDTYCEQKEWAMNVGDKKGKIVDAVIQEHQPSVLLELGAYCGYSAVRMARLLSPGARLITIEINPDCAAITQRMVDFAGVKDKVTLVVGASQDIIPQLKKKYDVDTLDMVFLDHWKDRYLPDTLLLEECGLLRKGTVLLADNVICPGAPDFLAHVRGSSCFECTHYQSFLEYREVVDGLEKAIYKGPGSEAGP

[5] = biological target: Guanidinoacetate N-methyltransferase (Homo sapiens) (UniProt Q14353); assay: as above; settings: activity change, negative = inhibition: at 57.3 µM (top of the series) unless noted
[6] = biological target: Nicotinamide N-methyltransferase (Homo sapiens) (UniProt P40261); assay: as above; settings: MTase-Glo luminescence, SAH detection, recombinant enzyme; measured here: NNMT max response; stronger effect = lower value
Nicotinamide N-methyltransferase (Homo sapiens), sequence (P40261 whole entry, looked up): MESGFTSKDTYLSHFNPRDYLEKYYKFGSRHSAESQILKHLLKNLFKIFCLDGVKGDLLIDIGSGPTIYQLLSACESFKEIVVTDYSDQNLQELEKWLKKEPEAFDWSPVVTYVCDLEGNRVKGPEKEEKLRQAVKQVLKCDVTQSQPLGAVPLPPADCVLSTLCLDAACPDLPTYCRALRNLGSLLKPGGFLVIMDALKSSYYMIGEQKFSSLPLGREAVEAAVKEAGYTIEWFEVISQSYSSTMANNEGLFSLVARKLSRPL

[7] = biological target: Phenylethanolamine N-methyltransferase (Homo sapiens) (UniProt P11086); assay: as above; settings: MTase-Glo luminescence, SAH detection, recombinant enzyme; measured here: PNMT max response; stronger effect = lower value
Phenylethanolamine N-methyltransferase (Homo sapiens), sequence (P11086 whole entry, looked up): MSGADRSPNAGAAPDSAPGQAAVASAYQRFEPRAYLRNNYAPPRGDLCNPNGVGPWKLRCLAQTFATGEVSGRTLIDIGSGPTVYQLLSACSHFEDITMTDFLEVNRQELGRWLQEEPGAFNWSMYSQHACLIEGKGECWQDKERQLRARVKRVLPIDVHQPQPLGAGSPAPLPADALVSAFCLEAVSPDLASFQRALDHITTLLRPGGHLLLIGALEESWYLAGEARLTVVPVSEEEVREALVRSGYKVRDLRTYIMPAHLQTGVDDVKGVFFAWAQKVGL

[8] = biological target: Glutathione peroxidase 1 (Homo sapiens) (UniProt P07203); assay: Primary qHTS Assay for Inhibitors of Recombinant Selenoprotein Glutathione Peroxidase 1 (GPX1) (AID 1845191); note: nearly all actives have a fitted effect of over 65% in size
Glutathione peroxidase 1 (Homo sapiens), sequence (P07203 whole entry, looked up): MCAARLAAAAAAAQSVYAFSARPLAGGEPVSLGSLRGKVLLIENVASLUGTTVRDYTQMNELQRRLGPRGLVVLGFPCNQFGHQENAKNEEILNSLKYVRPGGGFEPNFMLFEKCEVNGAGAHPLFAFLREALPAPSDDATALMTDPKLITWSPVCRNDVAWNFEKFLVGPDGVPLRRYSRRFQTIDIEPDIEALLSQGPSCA
Outline: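 NADPH consumption tracked by fluorescence at 340/450 nm between t=0 and t=15 min, room temperature. Final mix: 10 nM GPX1, 100 nM glutathione reductase, 1 mM GSH, 0.5 mM NADPH, 0.5 mM cumene hydroperoxide, 0.01% BSA; 30 min compound–enzyme preincubation.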

[9] = biological target: N-terminal Xaa-Pro-Lys N-methyltransferase 1 (Homo sapiens) (UniProt Q9BV86); assay: Confirmatory qHTS for Inhibitors of N-terminal methyltransferase 1 (NTMT1): MTaseGlo Assay (AID 1645874); note: potency is the fitted concentration of half-maximal effect; nearly all actives have a fitted effect of over 65% in size
N-terminal Xaa-Pro-Lys N-methyltransferase 1 (Homo sapiens), sequence (Q9BV86 whole entry, looked up): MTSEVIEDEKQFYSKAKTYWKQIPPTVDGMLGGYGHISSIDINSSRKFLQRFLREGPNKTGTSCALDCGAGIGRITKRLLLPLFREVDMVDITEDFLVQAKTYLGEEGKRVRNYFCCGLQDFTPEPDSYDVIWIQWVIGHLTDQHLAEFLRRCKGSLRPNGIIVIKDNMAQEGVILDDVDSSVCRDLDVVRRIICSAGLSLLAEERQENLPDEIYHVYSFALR
Outline: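 MTase-Glo luminescence measured SAH formed by 125 nM NTMT1 from 100 uM SAM and 1 uM SPKRIA peptide over 30 min at room temperature, following 15 min compound preincubation. Percent inhibition against no-enzyme and DMSO controls gave 4-parameter Hill fits.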

In the case of `CN(C)C/C=C/C(=O)Nc1cccc(C(=O)Nc2ccc(Nc3nccc(-c4cccnc4)n3)cc2)c1`, the Potency [1] is reported as “inactive”, the Potency [2] is reported as 649 nM (active) and the Potency [3] is reported as 578 nM (active). For the same compound, the activity [4] was -2.53%, the activity change, negative = inhibition [5] was 0.0986% and the activity [6] was -7.5%. The activity [7] was 1.39% and the Potency [8] was “inactive”.

For `COc1ccc(C(=O)n2c(C)c(Cc3cccc(O[C@@H](C)C(=O)O)c3)c3cc(OC(F)(F)F)ccc32)cc1`, the Potency [1] was 19 µM (active), the Potency [2] was “inactive” and the Potency [3] was “inactive”. The Potency [8] was “inactive”.

For `COc1ccc(C2=N[C@@H](c3ccc(Cl)cc3)[C@@H](c3ccc(Cl)cc3)N2C(=O)N2CCNC(=O)C2)c(OC(C)C)c1`, the Potency [1] was “inactive”, the Potency [2] was 3650 nM (active) and the Potency [3] was 1630 nM (active).

With `COc1ccc2cc(C(C)C(=O)Oc3ccc(C(N)=S)cc3)ccc2c1` (configuration not stated) the Potency [1] was 21.3 µM (active), the Potency [2] was “inactive” and the Potency [3] was “inactive”.

With `COc1cc(C(=O)NC2CCN(C)CC2)ccc1Nc1ncc2c(n1)N(C1CCCC1)CC(F)(F)C(=O)N2C` the Potency [1] was “inactive”, the Potency [2] was 20.5 nM (active) and the Potency [3] was 32.5 nM (active). For the same compound, the activity [4] was -24%, the Potency [5] was 27.1 µM (active) and the activity [6] was -23.8%. The activity [7] was -20.9% and the Potency [8] was “inactive”.

In the case of `CC(C)c1nnc(-c2ccc(-c3ccccc3)nc2)n1-c1cccc2nonc12`, the Potency [1] is reported as 13.5 µM (active), the Potency [2] is reported as “inactive” and the Potency [3] is reported as “inactive”. For the same compound, the Potency [8] was “inactive”.

With `O=C(Nc1c(-c2cccs2)nc2ccccn12)c1ccc(Cl)cc1` the Potency [1] was 15.1 µM (active), the Potency [2] was “inactive” and the Potency [3] was “inactive”. The Potency [8] was “inactive”.

For `C[C@@H]([C@@H](O)c1ccc(O)cc1)N1CCC(O)(c2ccccc2)CC1`, the Potency [1] was “inactive”, the Potency [2] was “inactive” and the Potency [3] was “inactive”. The Potency [8] was “inactive”.

With `Cc1cc(Nc2cc(N3CCN(C)CC3)nc(/C=C/c3ccccc3)n2)n[nH]1` the Potency [1] was “inactive”, the Potency [2] was 728 nM (active) and 934 nM (active) and the Potency [3] was 649 nM (active) and 742 nM (active). The Potency [8] was “inactive”.

With `Cc1cc(NC(=O)Nc2ccc(F)c(F)c2)n(-c2ccccc2)n1` the Potency [1] was 12 µM (active), the Potency [2] was “inactive” and the Potency [3] was “inactive”. The Potency [8] was “inactive”.

For `COc1ccc(-c2cnc3ccc(NCc4ccc(S(N)(=O)=O)cc4)nn23)cc1OC`, the Potency [1] was 6.74 µM (active), the Potency [2] was 9160 nM (active) and the Potency [3] was 7280 nM (active). For the same compound, the activity [4] was -34.5%, the Potency [5] was 38.3 µM (active) and the activity [6] was -24.2%. For the same compound, the activity [7] was -27.8% and the Potency [8] was “inactive”.

For `N#Cc1c(Oc2ccc(F)c(NC(=O)Cc3cccc(C(F)(F)F)c3)c2)ccc2nc(NC(=O)C3CC3)sc12`, the Potency [1] was 0.338 µM (active), the Potency [2] was 578 nM (active) and the Potency [3] was 1150 nM (active). The Potency [8] was “inactive”.

For `CC(=O)NCC(=O)N1C2CCC1c1cc(Nc3ncc(C(F)(F)F)c(NC4CCC4)n3)ccc12` (configuration not stated), the Potency [1] was 9.52 µM (active), the Potency [2] was 72.8 nM (active) and the Potency [3] was 20.5 nM (active). For the same compound, the Potency [8] was “inactive”.

With `C#CCN(Cc1cc2c(=O)n(C)c(CN3CCN(C)CC3)nc2cc1Cl)c1ccc(C(=O)NCc2cccnc2)cc1` the Potency [1] was 12 µM (active), the Potency [2] was “inactive” and the Potency [8] was “inactive”.

With `CC(C)Oc1ccc(C(=O)NC(CNC(=O)CN(C)C)Cc2ccc(-c3cn4cccc(C(C)O)c4n3)cc2)cc1Cl` (configuration not stated) the Potency [1] was 13.5 µM (active), the Potency [2] was 163 nM (active) and the Potency [3] was 64.9 nM (active).

With `NC[C@@](O)(c1ccc(Cl)cc1)c1ccc(-c2cn[nH]c2)cc1` the Potency [1] was 1.2 µM (active), the Potency [2] was 6.49 µM (active) and 5.25 µM (active) and the Potency [3] was 4.59 µM (active) and 4.68 µM (active). It also gave an activity [4] of 1.95%, an activity change, negative = inhibition [5] of 0% and an activity [6] of -0.549%. For the same compound, the activity [7] was -0.0519% and the Potency [8] was “inactive”.

In the case of `COC(=O)N[C@@H](C)CNc1nccc(-c2cn(C(C)C)nc2-c2cc(Cl)cc(NS(C)(=O)=O)c2F)n1`, the Potency [1] is reported as “inactive”, the Potency [2] is reported as “inactive” and the Potency [8] is reported as “inactive”.

In the case of `Cc1cc2c(F)c(Oc3ncnn4cc(OCC(C)O)c(C)c34)ccc2[nH]1` (configuration not stated), the Potency [1] is reported as 12 µM (active), the Potency [2] is reported as 4090 nM (active) and the Potency [3] is reported as 7280 nM (active). The Potency [8] was “inactive”.

With `COc1cc(N2CCC(N3CCN(C)CC3)CC2)ccc1Nc1ncc(Cl)c(-c2c[nH]c3ccccc23)n1` the Potency [1] was 19 µM (active), the Potency [9] was 55.5 µM (active) and the Potency [2] was 1150 nM (active). For the same compound, the Potency [3] was 1840 nM (active), the activity [4] was -23.6% and the Potency [5] was 24.1 µM (active). For the same compound, the activity [6] was -32.6%, the activity [7] was -23.1% and the Potency [8] was “inactive”.

With `COc1ccccc1NC(=O)OCC1CCN(C(=O)OC(C)(C)C)CC1` the Potency [1] was “inactive”, the Potency [2] was “inactive” and the Potency [3] was “inactive”. The Potency [8] was “inactive”.

With `CC1(C)CC(=O)C2=C(C1)NC(=S)NC2c1cccc(O)c1` (configuration not stated) the Potency [1] was 2.13 µM (active), the Potency [2] was 728 nM (active) and the Potency [3] was 817 nM (active). For the same compound, the Potency [8] was “inactive”.

For `CCCCNc1ncc2c(-c3ccc(CN4CCN(C)CC4)cc3)cn(C3CCC(O)CC3)c2n1` (configuration not stated), the Potency [1] was 15.1 µM (active), the Potency [2] was 1.64 µM (active) and 2.95 µM (active) and the Potency [3] was 205 nM (active) and 332 nM (active) and 662 nM (active). The Potency [8] was “inactive”.

With `c1cn2cc(-c3ccc4cn[nH]c4c3)nc(Nc3ccc(N4CCOCC4)cc3)c2n1` the Potency [1] was 0.601 µM (active), the Potency [2] was 325 nM (active) and the Potency [3] was 409 nM (active). The activity [4] was -53.7%, the Potency [5] was 21.5 µM (active) and the activity [6] was -49.6%. The activity [7] was -53.5% and the Potency [8] was “inactive”.
